# A selection: hits, their analogues and other compounds. The true share with any hit is near 27%.
# CYP2C9 inhib: blockers of cytochrome P450 2C9 activity – biochemical, luminescence, ADME assay, primary screen; inhibition, % at 5 µM; AID 777, 2007; actives 20% (n = 96,000); CYP2C9 Supersomes, luciferin-H conversion; P11712;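 active = blocking of liver enzyme CYP2C9 beyond about 50% at 5 µM, limit read from the data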
# CYP2C19 inh: blockers of cytochrome P450 2C19 activity – biochemical, luminescence, ADME assay, primary screen; inhibition, % at 5 µM; AID 778, 2007; actives 21% (n = 96,000); CYP2C19 Supersomes, luciferin-H EGE luminescence, 30 min; P33261;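 active = CYP2C19 inhibition above a set limit at 5 µM in the primary screen, cut at about 50% in these data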
# EphB4 ephrin blk: EphB4-ephrin-B2 interaction antagonists, primary screen, biochemical, TNYL-RAW peptide probe, fluorescence polarization; EphB4 LBD / TNYL-RAW-Alexa532 peptide; inhibition, % at 7 µM; actives 0.15% (n = 97,000);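 active = inhibition above the screen-wide mean inhibition plus 3 SD, cut at about 15% in these data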
# Target sequence (P54760 whole entry, looked up, the tested form may be a part): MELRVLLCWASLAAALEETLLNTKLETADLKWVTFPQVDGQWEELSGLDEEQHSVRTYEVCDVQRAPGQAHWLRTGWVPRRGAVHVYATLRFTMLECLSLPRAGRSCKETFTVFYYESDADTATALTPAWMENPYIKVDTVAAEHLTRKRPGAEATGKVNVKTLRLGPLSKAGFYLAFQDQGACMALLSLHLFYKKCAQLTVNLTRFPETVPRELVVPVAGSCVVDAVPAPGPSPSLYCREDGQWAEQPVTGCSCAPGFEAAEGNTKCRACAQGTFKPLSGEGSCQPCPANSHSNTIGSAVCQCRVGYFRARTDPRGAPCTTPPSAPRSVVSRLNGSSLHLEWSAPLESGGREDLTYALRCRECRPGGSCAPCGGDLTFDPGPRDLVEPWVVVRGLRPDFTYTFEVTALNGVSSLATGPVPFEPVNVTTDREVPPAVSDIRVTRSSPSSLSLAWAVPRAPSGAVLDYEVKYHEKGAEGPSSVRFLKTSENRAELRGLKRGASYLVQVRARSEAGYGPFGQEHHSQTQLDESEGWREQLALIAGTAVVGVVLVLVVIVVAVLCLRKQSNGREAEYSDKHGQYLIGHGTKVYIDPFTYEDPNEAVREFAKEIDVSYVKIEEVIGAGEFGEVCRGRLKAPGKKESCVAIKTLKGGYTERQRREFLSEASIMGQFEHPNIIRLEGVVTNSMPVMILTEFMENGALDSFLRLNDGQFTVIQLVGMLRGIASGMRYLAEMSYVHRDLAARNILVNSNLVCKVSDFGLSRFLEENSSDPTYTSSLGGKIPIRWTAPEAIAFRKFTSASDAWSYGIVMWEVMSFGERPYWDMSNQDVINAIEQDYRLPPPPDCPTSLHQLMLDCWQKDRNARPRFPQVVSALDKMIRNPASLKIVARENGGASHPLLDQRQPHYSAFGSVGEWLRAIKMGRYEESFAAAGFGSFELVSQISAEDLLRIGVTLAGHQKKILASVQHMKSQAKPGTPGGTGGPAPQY
# CYP2C19 act: human CYP2C19 activators, primary screen, biochemical, luminescence | Cytochrome P450 2C19 (Homo sapiens), P33261 | recombinant CYP2C19, luciferin-H EGE luminescence; hits give high values; 0 = fully inhibited enzyme, 1 = untreated enzyme | activation factor at 5 µM | 96,000 tested, under 10 active | AID 1025, 2008;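 active = activation factor of at least 2 at 5 µM in the primary screen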
# CYP2C9 act: human CYP2C9 activators, primary screen, biochemical, luminescence. actives 1.4% (n = 96,000). Cytochrome P450 2C9 (Homo sapiens), P11712. AID 1024, 2008. activation factor at 5 µM. recombinant CYP2C9, luciferin-H conversion; hits give high values; factor 1 = untreated enzyme, 0 = blocked;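 active = activation factor of 2 or more for CYP2C9 at a 5 µM dose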
# Hits are given with their value; 0 = inactive; - = no result shown.
SMILES,CYP2C9 inhib,CYP2C19 inh,EphB4 ephrin blk,CYP2C19 act,CYP2C9 act
COc1cccc(C(=O)Nc2ccc(F)cc2F)c1,-,-,0,-,-
O=C(CN(C1CCCCC1)S(=O)(=O)c1ccc(Cl)cc1)NCc1cccnc1,92.4,100.1,0,0,0
O=C(Cn1c(C(=O)N2CCc3ccccc3C2)cc2sccc21)c1ccccc1,64.1,68.6,0,0,0
CCCNC(=O)c1ccccc1NC(=O)C1COc2ccccc2O1 (stereo unspecified),0,58.7,0,0,0
CCOC(=O)C1CCN(CC(=O)N2C(C)CCCC2C)CC1 (stereo unspecified),0,63,-,0,0
Cc1ccc(NC(=O)NC2CCCN2S(=O)(=O)c2ccc(Cl)cc2)cc1 (stereo unspecified),86.9,72.6,0,0,0
O=C(CSc1nnc(-c2ccccc2)o1)N1CCN(c2ccccc2)CC1,0,0,0,0,0
COc1cccc(CNC(=O)CCS(=O)(=O)c2cccc3nsnc23)c1,0,64.0,0,0,0
CN1CCc2nc(SCC(=O)Nc3ccc(F)cc3)c(C#N)cc2C1,75,90,0,0,0
Cn1c(=NC(=O)CCl)sc2ccccc21,0,0,0,0,0
C(=C\c1nnc(-c2cccs2)o1)/c1ccccc1,0,0,0,0,0
O=c1sc2ccccc2n1CCOc1ccccc1,88,98,0,0,0
O=C(O)c1ccc(N2C(=O)C3ON(c4ccccc4)C(c4ccccc4F)C3C2=O)cc1 (stereo unspecified),0,52,0,0,0
CCCc1cc(=O)[nH]c(Nc2ccc(N3CCCCC3)cc2)n1,0,0,0,0,0
Cc1cc2c(ccc3[nH]onc32)n1,0,0,0,0,0
Cc1ccc(C(=O)NCc2ccco2)cc1S(=O)(=O)Nc1cccc(Cl)c1,98,87,0,0,0
COc1cccc(C(=O)Nc2ccc(C)cc2)c1,0,0,0,0,0
Cc1noc(C)c1S(=O)(=O)NCc1ccc2c(c1)OCO2,98.4,92.9,-,0,0
Cc1nnc(SCC(=O)N/N=C/c2cn(-c3ccccc3)nc2-c2ccccc2)n1-c1ccccc1,53,0,0,0,0
COC(=O)c1cc2c([nH]c3ccccc32)c(C)n1,0,62,0,0,0
COc1cc(NC(=O)c2ccc(Br)o2)ccc1NC(=O)C(C)C,0,0,0,0,0
CCOC(=O)c1nn(-c2ccccc2)c(C#N)c1NC(=O)c1nn(CC)cc1Br,72,0,0,0,0
Cc1cc(C)n(C(=O)COc2ccccc2C)n1,-,-,0,-,-
CCN1CCn2c3c(c4cc(C)ccc42)CCCC31 (stereo unspecified),51.6,53.8,0,0,0
O=C(c1cccc(Br)c1)N1CCN(C(=O)N2CCOCC2)CC1,-,-,0,-,-
SMILES,CYP2C9 inhib,CYP2C19 inh,EphB4 ephrin blk,CYP2C19 act,CYP2C9 act
CCc1cccc(NC(=O)c2ccc(NS(=O)(=O)c3c(C)noc3C)cc2)c1,51.2,0,0,0,0
Cc1ccc(NC(=O)N2CCN(Cc3ccc4c(c3)OCO4)CC2)cc1,81.2,0,0,0,0
O=S(=O)(Nc1ncn[nH]1)c1ccc(Cl)cc1,0,83,0,0,0
CC1(C)Cc2c(sc3nc(-c4ccccc4)n(N)c(=O)c23)CO1,0,0,0,0,0
N#CC1=C(N)Oc2n[nH]c(-c3ccccn3)c2C1c1c(F)cccc1Cl (stereo unspecified),0,0,0,0,0
O=C(Nc1cccc(Cl)c1)ON=C1c2ccccc2-c2ccccc21,63,0,0,0,0
COC(=O)c1ccc(CSc2nc3ccc(C)cc3[nH]2)o1,83,93,0,0,0
CN(C)c1nc2c(c(N)nn2-c2ccc(Cl)cc2)c(=O)o1,0,0,0,0,0
CCCCC(=O)N=c1sc2cc(S(C)(=O)=O)ccc2n1C,0,0,0,0,0
NC(=O)CCn1c(=O)oc2ccccc21,0,0,0,0,0
CCOC(=O)c1cnn(CCOC(=O)Cc2cccs2)c1NC(=O)Cc1cccs1,89.0,88.5,0,0,0
Cc1ccccc1OCCCCCNCCO,0,0,-,0,0
CCC1=NC(c2ccc(OC)cc2OC)N(O)C1(C)C (stereo unspecified),0,0,0,0,0
O=C(COc1ccccc1)NC(NC(=S)Nc1ccccc1C(=O)O)C(Cl)(Cl)Cl (stereo unspecified),81.8,0,0,0,0
Cc1ccccc1NC(=O)C(=O)NCc1ccccn1,0,89,0,0,0
COCCCNC(=O)Cn1cc(C(C)=O)c2ccccc21,0,0,0,0,0
COc1ccc(C=C(c2ccc(OC)cc2)c2ccc(OC)cc2)cc1,0,0,0,0,0
Cn1nc(-c2ccc(C(=O)N3CCN(Cc4ccccc4)CC3)cc2)c2ccccc2c1=O,73.0,68.8,0,0,0
COC(=O)c1ccccc1NC(=O)C12CC3CC(C1)CC(n1cnc(Cl)n1)(C3)C2,-,-,0,-,-
Brc1ccc(-c2nc(-c3ccccn3)no2)o1,0,61.6,0,0,0
CCCCOC(=O)CCc1nc2ccccc2[nH]c1=O,0,73.4,0,0,0
O=C(CN(c1ccc(F)cc1)S(=O)(=O)c1ccc2c(c1)OCCO2)Nc1cccnc1,98.8,92.3,0,0,0
Cc1ccc2nc(NC(=O)CN(C)S(=O)(=O)c3ccc(Br)s3)sc2c1,0,0,0,0,0
Cc1ccc(C(c2nnnn2C(C)(C)C)N2CCC(C)CC2)cc1 (stereo unspecified),-,-,0,-,-
CN(C)S(=O)(=O)Oc1ccsc1C(=O)Nc1cccc(Cl)c1Cl,72.1,84.3,0,0,0
SMILES,CYP2C9 inhib,CYP2C19 inh,EphB4 ephrin blk,CYP2C19 act,CYP2C9 act
COc1ccc(-c2nc(CCNC(=O)c3cccs3)cs2)cc1,75.6,0,0,0,0
CCOC(=O)CCc1nc2ccccc2[nH]1,0,68.8,0,0,0
[N-]=[N+]=CC(=O)CC(c1ccccc1)N1C(=O)c2ccccc2C1=O (stereo unspecified),0,0,0,0,0
CCOC(=O)N1CCN(C(=O)C2CCCN(Cc3nc(-c4ccc(Cl)cc4)oc3C)C2)CC1 (stereo unspecified),0,0,0,0,0
C=CCn1c(=O)c2ccccc2n2c(SCC(=O)Nc3cc(C)on3)nnc12,50.4,0,0,0,0
COC(=O)c1[nH]c2ccccc2c1NC(=O)CN1CCN(c2cccc(Cl)c2)CC1,0,0,0,0,0
O=C(O)C(CCCCN1C(=O)C2C3C=CC(C3)C2C1=O)N1C(=O)C2C3C=CC(C3)C2C1=O (stereo unspecified),0,0,0,0,0
